Experimental findings from PubChem BioAssay (NCI) are described below.

The structures appear in SMILES notation. Compounds without any hit were thinned out: in the full panel of roughly 83,000, 20% have a hit.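 Cells were grown in 96-well plates and exposed to the test compound at a single concentration for 48 hours; results are reported as percent growth, with values below 10 considered active.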 The source made the active and inactive calls.

The test system of the assay is MDA-MB-468 breast. Put plainly: NCI-60 one-dose screen, 48 h (100 = growth as untreated, 0 = no growth, -100 = all killed). Particulars: 10 µM unless noted.
For the compound `COc1ccc(/C=C/C(=O)C(CC2CCC2)C(=O)/C=C/c2ccc(OC)c(OC)c2)cc1OC`, the growth is -22.2% (active).
To `COc1ccc(-c2nc3cccc(O)c3c(=O)n2Cc2ccccc2)cc1COc1ccc(NC(C)=O)cc1` belongs 71.9% [3 µM] (inactive); to `C=CC(=O)N[C@H](/C=C/C(=O)OCC)Cc1ccc(-c2cc(Cl)cc(Cl)c2)cc1`, 88% (inactive).
To `O=C(NCCCCCCCNC(=O)OCc1ccc2c(Cl)cc(Cl)c(O)c2n1)OCc1ccc2c(Cl)cc(Cl)c(O)c2n1` belongs -57.3% (active).
To `NS(=O)(=O)c1ccc(CN2C(=O)c3cccc4cccc(c34)C2=O)cc1` belongs 98.2% (inactive); to `COC(=O)[C@@]12OC[C@]34[C@H]([C@@H](O)[C@@H]1O)[C@@]1(C)[C@H](O)C(=O)C=C(C)[C@@H]1C[C@H]3OC(=O)C(OC(C)=O)[C@@H]24` (some centres not stated), -11.6% (active); to `Cc1cc(N2CCOCC2)nc(N(CCNc2ccnc3cc(Cl)ccc23)Cc2ccco2)n1`, 23.5% (inactive).
Turning to `O=C(O)CCCn1c(SCc2c(Cl)cccc2Cl)nc2ccsc2c1=O`, the growth was -4.76% (active).
The same measure for `O=c1c2sc3ncc(Cl)cc3c2nnn1-c1cccc(Cl)c1`: 97.3% (inactive); for `O=C(Cn1cc(CSc2nc3ccccc3o2)nn1)Nc1ccc(F)cc1F`: 104% (inactive); for `Cc1sc2c(c1C)c(=O)nc1c(-c3nc4ccccc4s3)n[nH]n12`: 101% (inactive).
To `CCN(CC)c1ccc(CNc2cc(C)nc3ccc(OC)cc23)cc1` belongs 2.98% (active); to `C[C@]12CCc3nc(Nc4ccc(O)cc4)sc3C1=CC[C@@H]1[C@@H]2CC[C@]2(C)/C(=N/NC(N)=S)CC[C@@H]12`, -58.2% (active); to `Cn1c2c(cc(S(=O)(=O)c3ccccc3)c1=O)CCc1c-2cnn1-c1ccc(Cl)cc1`, -43% (active).
The same measure for `N#C/C(=C1C=C/C(=N\O)C(Cl)=C\1)c1ccccc1`: 41.2% (inactive); for `COC(=O)c1[nH]cnc1/N=N/N(C)CCO`: 87.2% (inactive).
With `COc1cc2oc(-c3cccc(C(=O)Nc4ccc5c(c4)OCO5)c3)cc(=O)c2c(O)c1OC`, the growth was 54.6% (inactive).
For the compound `CC(C)(C)c1ccc(C(=O)Nc2sc3c(c2C#N)CCC(=O)C3)cc1`, the growth was 2.73% (active).
For the compound `NC(=NCCCOc1ccc(F)cc1)Nc1ccc(Cl)cc1`, the growth is 12.5% (inactive).
To `COc1c(Cl)c2c(c(OC)c1OC)-c1ccc(SC)c(=O)cc1[C@@H](NC(=O)OCC(F)(F)F)CC2` belongs -15.5% (active); to `CC[C@]12C=CCN3CC[C@@]4(c5ccc(OC)cc5N(C)[C@H]4[C@@](O)(C(=O)OC)[C@@H]1OC(=O)CCN1CCc4ccccc4C1)[C@@H]32`, 69.7% (inactive).
As to `CC(=O)Nc1ncc(S(=O)(=O)c2ccc([N+](=O)[O-])cc2)s1`, the growth was 107% (inactive).
Regarding `Cc1cc(Nc2ccc(OCc3ccccc3)cc2)nc2cc(O)ccc12`, the growth is 6.48% (active).
As for `Cc1cc(Nc2cccc(F)c2)nc(NCc2ccccc2)n1`, the growth was 16.2% (inactive).
As for `Cc1cc(C(=O)/C=C/c2ccc[nH]2)ccc1-n1ccc(C(F)(F)F)n1`, the growth was 90.2% (inactive).
`C=C1C(=O)O[C@H]2[C@H]1CC/C(COC(=O)NCc1ccccc1OC)=C\CC[C@@]1(C)O[C@@H]21`: the growth is 42.2% (inactive).
The same measure for `CCOC(=O)C1C(=O)C=C(c2cc(OC)c(OC)c(OC)c2)CC1c1sc(N(C)Cc2ccccc2)nc1Cl` (configuration not stated): 71.2% (inactive); for `COc1ccc(C(=O)/C=C/c2cc3ccccc3n3nnnc23)cc1`: 96.8% (inactive).
For the compound `COc1cc(/C=C2\COc3ccc(O)cc3C2=O)cc(OC)c1`, the growth was 54.1% (inactive).
Consider `Cc1nn(CC(=O)O)c2c1C(=O)CC(C)(C)C2`, for which the growth is 106% (inactive).
`CC1(C)N=C(N)N=C(N)N1c1cccc(CCCCOc2ccccc2)c1`: the growth was 10.1% (inactive).
The same measure for `COc1cc(/C=C/C(=O)c2c(-c3ccc(F)cc3)nc3sc(C)nn23)cc(OC)c1OC`: 23.9% (inactive); for `COc1ccc([C@@H]2C(=O)N(c3cc(OC)c(OC)c(OC)c3)[C@H]2c2ccc(OC)c(O)c2)cc1`: -4.45% (active); for `CC1(C)CC(=O)NC1=O`: 100% (inactive).
For the compound `O=C(/C=C/c1c(Cl)nc2sccn12)c1nccs1`, the growth was 75.7% (inactive).
As for `CCN(CC)c1ccc(C2=NN(C(C)=O)C(c3cc(OC)c(OC)c(OC)c3)C2)cc1` (configuration not stated), the growth was 17% (inactive).
Regarding `COc1ccc(CCN2COc3c([C@@H](C)CCC=C(C)C)ccc(C)c3C2)cc1OC`, the growth is 26.8% (inactive).
